# Records with an inconclusive call do not appear. The source made the active and inactive calls. How the source made its calls, unless noted: active means hit-call score of the fitted dose curve at least 0.9, where 1 is the maximum; inactive means score below 0.9.
# Read-out: not listed separately
# Assay: BSK_SAg_SRB: Viability Assessment in the BioMAP Diversity Plus: SAg Assay (AID 2283096);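 further: cells read one day after compound addition; hits may be either gain or loss of signal compared with DMSO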
# Conditions: primary human HUVEC with PBMC
# Summary of the method: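 This overt-cytotoxicity endpoint quantifies protein in human endothelial/PBMC co-cultures at 24 h using SRB absorbance (560 nm) after trichloroacetic acid fixation. Values reflect signal change from the DMSO negative control, fitted bidirectionally.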
SMILES,outcome,AC50
Cc1ccc2n[nH]nc2c1,inactive,
CCCCCCCCC=O,inactive,
OC[C@H]1O[C@H](O[C@]2(CCl)O[C@H](CCl)[C@@H](O)[C@@H]2O)[C@H](O)[C@@H](O)[C@H]1Cl,inactive,
COC(=O)c1ccc(C)cc1,inactive,
O=C1OC2(c3cc(Br)c(O)c(Br)c3Oc3c2cc(Br)c(O)c3Br)c2c(Cl)c(Cl)c(Cl)c(Cl)c21,,18.2 µM (active)
CC(=O)Nc1ccccc1O,inactive,
CC(=O)OCCC(C)CC(C)(C)C (stereo unspecified),inactive,
COc1cc(C=O)ccc1OC(=O)C(C)C,inactive,
CCc1c(C)cc(N)c(CC)c1N,inactive,
CCCCC(CC)COC(=O)/C=C\C(=O)OCC(CC)CCCC (stereo unspecified),inactive,
CC(=O)[C@H]1CC[C@H]2[C@@H]3CC=C4C[C@@H](O)CC[C@]4(C)[C@H]3CC[C@]12C,inactive,
CCCCCCCCCC=O,inactive,
O=P(c1ccccc1)(c1ccccc1)c1ccccc1,inactive,
C=C(C)C(=O)O[C@H]1C[C@@H]2CC[C@@]1(C)C2(C)C,,30.9 µM (active)
CCn1c2ccccc2c2cc(N)ccc21,inactive,
CC(C)Oc1ccccc1O,inactive,
N#Cc1ccc(CC(=NNC(=O)Nc2ccc(OC(F)(F)F)cc2)c2cccc(C(F)(F)F)c2)cc1,inactive,
CCCCC/C=C/C=C/C=O,,31.5 µM (active)
CCC(=O)OCc1ccccc1,inactive,
O=[N+]([O-])c1cc(C(F)(F)F)ccc1Cl,inactive,
C=CCOC(=O)CCC1CCCCC1,inactive,
CC(=O)O[C@]1(C(C)=O)CC[C@H]2[C@@H]3C[C@H](C)C4=CC(=O)CC[C@]4(C)[C@H]3CC[C@@]21C,inactive,
c1ccc2sc(SN(C3CCCCC3)C3CCCCC3)nc2c1,,11.4 µM (active)

# Molecular target: human CYP19A1, CYP19A1 (gene 1588) (UniProt P11511)
# Assay: NVS_ADME_hCYP19A1: NovaScreen (NVS) CYP450-related Enzyme Activity (ADME) Assay for human CYP19A1 (AID 2283098; active means hit-call score of the fitted dose curve at least 0.9, where 1 is the maximum;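 on AC50: potency for inhibitors seen as loss of fluorescent enzyme signal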)
# Conditions: not given
# Summary of the method: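 Compounds were first screened at 10 uM in duplicate against purified enzyme, with a fluorogenic substrate and fluorescence intensity detection after 0.5 h. Inhibition appears as reduced signal against acetonitrile control.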
# Chain of human CYP19A1, CYP19A1 (gene 1588) (P11511 whole entry, looked up): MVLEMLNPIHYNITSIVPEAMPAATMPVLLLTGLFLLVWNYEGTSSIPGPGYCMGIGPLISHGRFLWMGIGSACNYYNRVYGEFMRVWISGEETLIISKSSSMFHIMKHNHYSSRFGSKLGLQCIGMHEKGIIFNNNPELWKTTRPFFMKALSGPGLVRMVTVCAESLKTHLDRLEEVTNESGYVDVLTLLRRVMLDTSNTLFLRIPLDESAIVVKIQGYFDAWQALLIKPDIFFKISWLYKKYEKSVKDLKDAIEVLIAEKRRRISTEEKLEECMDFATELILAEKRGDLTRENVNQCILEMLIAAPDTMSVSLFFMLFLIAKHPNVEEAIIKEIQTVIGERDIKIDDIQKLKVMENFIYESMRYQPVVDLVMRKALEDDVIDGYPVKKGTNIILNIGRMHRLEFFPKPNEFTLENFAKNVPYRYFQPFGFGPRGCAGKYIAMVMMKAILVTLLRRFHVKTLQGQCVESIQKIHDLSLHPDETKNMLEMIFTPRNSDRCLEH
SMILES,outcome,AC50
CN(C)CCCN,inactive,
Cc1ccc(C(C)C)cc1O,,3.83 µM (active)
CCCCCCCCCCCCCCCC(=O)OC[C@H](O)[C@H]1OC(=O)C(O)=C1O,,2.33 µM (active)
CCCCCCCCCCCCCOS(=O)(=O)O,inactive,

# Molecular target: human CYP2C9, CYP2C9 (gene 1559) (UniProt P11712)
# Assay: NVS_ADME_hCYP2C9: NovaScreen (NVS) CYP450-related Enzyme Activity (ADME) Assay for human CYP2C9 (AID 2283108; active means hit-call score of the fitted dose curve at least 0.9, where 1 is the maximum)
# Conditions: not given
# Summary of the method: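 Cell-free assay of recombinant human CYP2C9 produced in Sf9 cells, with enzyme activity read by fluorescence intensity 0.75 h after compound addition. Loss of signal versus an acetonitrile negative control indicates inhibition. Primary screen used 10 uM in duplicate; actives were retested in concentration series.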
# Chain of human CYP2C9, CYP2C9 (gene 1559) (P11712 whole entry, looked up): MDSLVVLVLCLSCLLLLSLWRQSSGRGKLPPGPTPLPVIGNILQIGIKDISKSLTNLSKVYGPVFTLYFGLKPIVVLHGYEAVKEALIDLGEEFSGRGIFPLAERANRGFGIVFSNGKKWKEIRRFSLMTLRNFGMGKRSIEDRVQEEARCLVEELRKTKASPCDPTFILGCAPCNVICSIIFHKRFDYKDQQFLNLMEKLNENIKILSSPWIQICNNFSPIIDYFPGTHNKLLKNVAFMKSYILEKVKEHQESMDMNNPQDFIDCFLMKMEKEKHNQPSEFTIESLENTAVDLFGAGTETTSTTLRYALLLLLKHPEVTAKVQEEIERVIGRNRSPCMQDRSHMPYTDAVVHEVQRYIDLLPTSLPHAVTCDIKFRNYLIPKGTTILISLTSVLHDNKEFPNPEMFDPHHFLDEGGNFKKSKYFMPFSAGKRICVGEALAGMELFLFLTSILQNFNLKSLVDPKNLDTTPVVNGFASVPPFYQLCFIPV
SMILES,outcome,AC50
Nc1ccc(F)c([N+](=O)[O-])c1,inactive,
O=P(c1ccccc1)(c1ccccc1)c1ccccc1,,3.19 µM (active)
CCn1c2ccccc2c2cc(N)ccc21,,0.405 µM (active)
CC(=O)O[C@]1(C(C)=O)CC[C@H]2[C@@H]3C[C@H](C)C4=CC(=O)CC[C@]4(C)[C@H]3CC[C@@]21C,,0.119 µM (active)

# From PubChem BioAssay (EPA / NIEHS)
